In the library only some 1.4% were active in any assay of this set; here they are far more common.
KCNH2 WT inh: inhibitors of human wildtype KCNH2 potassium channel | AID 720551 | activity change, % at 1.84 µM | actives 0.37% (n = 340,000) | Q12809 | U2OS, BacMam KCNH2, thallium flux FluxOr; active compounds read low;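 active means maximum activity change below -70%; inconclusive means maximum activity change between -70% and -50%; inactive means maximum activity change above -50%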
Target sequence (Q12809 whole entry, looked up): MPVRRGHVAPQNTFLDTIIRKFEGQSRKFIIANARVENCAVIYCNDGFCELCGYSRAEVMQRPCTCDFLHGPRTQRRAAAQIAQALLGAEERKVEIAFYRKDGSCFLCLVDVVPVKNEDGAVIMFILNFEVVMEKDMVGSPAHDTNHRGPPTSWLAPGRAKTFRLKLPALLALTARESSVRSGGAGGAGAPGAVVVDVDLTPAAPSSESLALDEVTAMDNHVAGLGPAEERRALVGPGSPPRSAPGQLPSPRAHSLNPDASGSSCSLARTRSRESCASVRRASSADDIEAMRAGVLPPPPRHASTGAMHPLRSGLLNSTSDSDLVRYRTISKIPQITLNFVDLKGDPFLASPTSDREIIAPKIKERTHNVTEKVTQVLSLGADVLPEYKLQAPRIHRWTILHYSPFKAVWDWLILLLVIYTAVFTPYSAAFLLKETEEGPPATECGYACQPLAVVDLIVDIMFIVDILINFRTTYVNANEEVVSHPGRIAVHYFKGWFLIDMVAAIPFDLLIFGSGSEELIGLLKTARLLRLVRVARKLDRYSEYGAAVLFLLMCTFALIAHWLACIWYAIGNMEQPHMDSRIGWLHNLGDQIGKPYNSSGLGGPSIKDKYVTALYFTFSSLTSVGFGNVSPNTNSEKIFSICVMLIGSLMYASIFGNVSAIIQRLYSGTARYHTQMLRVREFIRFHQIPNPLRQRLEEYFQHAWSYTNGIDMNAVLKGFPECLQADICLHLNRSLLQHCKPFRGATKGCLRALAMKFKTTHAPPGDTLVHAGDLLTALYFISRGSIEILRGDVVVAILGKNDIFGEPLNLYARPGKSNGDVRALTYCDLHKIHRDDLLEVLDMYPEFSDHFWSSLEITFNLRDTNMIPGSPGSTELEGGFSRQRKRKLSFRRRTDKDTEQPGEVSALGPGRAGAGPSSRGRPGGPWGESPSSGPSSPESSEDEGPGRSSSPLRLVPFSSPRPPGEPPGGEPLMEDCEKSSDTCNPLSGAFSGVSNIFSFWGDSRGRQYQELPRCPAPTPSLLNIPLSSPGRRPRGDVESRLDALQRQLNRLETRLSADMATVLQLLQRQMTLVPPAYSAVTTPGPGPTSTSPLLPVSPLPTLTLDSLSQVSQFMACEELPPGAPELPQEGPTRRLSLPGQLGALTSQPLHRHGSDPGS
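U2OS cells were transduced with wild-type KCNH2 virus (2.03 x 10^8 / mL) for 4 h at room temperature, then cultured overnight at 37 C. Thallium flux was read with FluxOr dye. Rate constants were normalized to DMSO controls.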
Rango complex inh: inhibitors of Rango-importin beta complex formation. actives 0.031% (n = 340,000). Q14974. Potency, µM (top dose mostly 92.2 µM). Rango CFP/YFP FRET sensor + importin beta, 45 min. AID 540263; further: nearly all actives have a fitted effect of over 15% in size
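FRET biosensor Rango (snurportin 1 IBB between N-terminal EYFP and C-terminal Cerulean), 50 nM in PBS/1 mM DTT/0.02% Tween-20/0.1% BSA, preincubated 5 min RT with compound; 0.125 microM importin beta added, 45 min RT, CFP/YFP FRET ratio read.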
Rango dissoc inh: prevents RanGTP from dissociating the Rango-importin beta complex. Potency, µM (doses to about 46.1 µM). AID 540253. Biochemical FRET Rango-importin beta, RanGTP-induced dissociation. O95149+P62826. actives 0.071% (n = 340,000); further: nearly all actives have a fitted effect of over 45% in size
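Compounds preincubate 5 min with complex of recombinant Rango and importin beta in PBS with 1 mM DTT. Ran (0.6 uM) loaded with 2 mM GTP plus 0.2 uM RCC1 starts dissociation; FRET is recorded 45 min later.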
KCNH2 3.1 inh: inhibitors of human KCNH2 3.1 potassium channel isoform. U2OS KCNH2 3.1, thallium flux FluxOr; active compounds read low. activity change, % (tested at about 1.8 µM). actives 0.95% (n = 340,000). AID 720553;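 active means maximum activity change below -70%; inconclusive means maximum activity change from -70% to -50%; inactive means maximum activity change above -50%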;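 further: thallium influx rate constant from kinetic fluorescence after stimulation buffer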
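FluxOr-based Tl+ influx in U2OS cells transduced with KCNH2 3.1 virus; rate constants normalized to DMSO controls.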
Mm-Cpn inhibitor: inhibitors of Methanococcus maripaludis chaperonin TRiC (MmCpn) | actives 0.031% (n = 330,000) | Potency, µM (top dose mostly 76.9 µM), actives largely listed as inhibitors | AID 504842 | purified Mm-Cpn ATPase, ADP Transcreener TR-FRET; active means well fitted inhibition curve with a large enough effect; inconclusive means small, poorly fitted or top-dose-only effect; further: nearly all actives have a fitted effect of over 80% in size
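25 nM Mm-CPN + cpd, 10 min 37°C; + 10 uM ATP, 30 min 37°C; buffer 30 mM Tris pH 7.4, 100 mM KCl, 5 mM MgCl2, 1 mM DTT; Transcreener ADP HTRF detection 30 min RT.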
CCT chaperon mod: cytosolic chaperonin activity modulation. purified chaperonin ATPase assay, HTRF ADP detection, 30 min. activity change, % (test concentration not listed), hits read low. actives 0.3% (n = 360,000); in the data active means activity change below about -30%
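ATPase activity: ADP formed was measured by HTRF Transcreener (665/615 nm ratio) after 30 min at 37 deg C with 10 uM ATP. Compounds screened at one 76 uM concentration against 40 or 20 nM TRiC in Tris pH 7.4/KCl/MgCl2/DTT buffer.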
Hits are given with their value; 0 = inactive; ? = inconclusive; - = no result given. Unless noted, the call rests on the fitted dose curve.

SMILES | KCNH2 WT inh | Rango complex inh | Rango dissoc inh | KCNH2 3.1 inh | Mm-Cpn inhibitor | CCT chaperon mod
CC(=O)Nc1ccc(-c2cn3ccsc3n2)cc1 | 0 | 0 | 0 | - | 0 | 0
O=C(Nc1ccc(-c2nc3ncccc3o2)cc1)c1ccc(Br)o1 | 0 | 0 | 0 | 0 | 0 | 0
CCN(CC)CCC(O)(c1ccc2c(c1)OCO2)c1cc(OC)c(OC)c(OC)c1 (centres undefined) | 0 | 0 | 0 | 0 | - | 0
Cc1ccc(NC(=O)c2ccc(S(=O)(=O)N3CCOCC3)cc2)c(C)c1 | 0 | 0 | 0 | 0 | 0 | 0
COc1cccc(NC(=O)Cc2nc(-c3ccccc3)sc2-c2ccc(C)cc2)c1 | 0 | 0 | 0 | 0 | 39.8µM | 0
COc1ccc(C(=O)NCCCN2CCOCC2)cc1OC | 0 | 0 | 0 | 0 | 0 | 0
COc1ccc(S(=O)(=O)Nc2ccc(-n3cccc3)cc2)cc1 | 0 | 0 | 0 | 0 | 0 | 0
COc1ccc(Nc2nc(N3CCCCC3)c3ccccc3n2)cc1 | 0 | 0 | 0 | 0 | 0 | 0
O=C(Cn1ncc2c([nH]c3ccccc32)c1=O)NCC1CCN(Cc2ccc(F)cc2)CC1 | 0 | 0 | 0 | -98 | 0 | 0
COc1ccccc1CN1CC(C(=O)N(C)CCc2nc3ccc(F)cc3[nH]2)CCC1=O (centres undefined) | 0 | 0 | 0 | 0 | 0 | 0
COc1ccc(NC(=O)CCCC(=O)O)cc1Cl | 0 | 0 | 0 | 0 | 0 | 0
C[C@H](CO)N1C[C@H](C)[C@@H](CN(C)Cc2ccc(Cl)c(Cl)c2)Oc2c(NC(=O)Cc3ccccc3)cccc2C1=O | 0 | 0 | 0 | -78 | 0 | 0
Cc1ccc(C(=O)N2CCN(CCNC(=O)C(=O)Nc3ccc(Cl)cc3)CC2)cc1 | 0 | 0 | 0 | -87 | 0 | 0
COc1ccc(NC(=O)CCC(=O)c2cc(C)sc2C)cc1 | 0 | 0 | 0 | 0 | 0 | -43
CCOc1ccc(C(=O)Nc2ccc(NC(=O)c3cccs3)cc2)cc1[N+](=O)[O-] | -81 | 0 | 0 | -99 | 0 | 0
CCc1cccc2c1NC(=O)C21N2CCCC2C(C(=O)c2ccc3ccccc3c2)C12C(=O)Nc1ccccc12 (centres undefined) | 0 | 0 | 0 | -113 | 0 | 0
Nc1nc(SCC(=O)c2c(N)n(C3CC3)c(=O)[nH]c2=O)n[nH]1 | 0 | 0 | 0 | 0 | 0 | 0
CC1(C)C(=O)N(CCN2CCC(C(=O)c3ccc(F)cc3)CC2)c2ccccc21 | 0 | 0 | 0 | -75 | 0 | 0
Cc1c(C(N)=O)cc([N+](=O)[O-])cc1[N+](=O)[O-] | 0 | 0 | 0 | 0 | - | 0
COc1cc(C)ccc1NC(=O)c1ccc(S(=O)(=O)N2CCOCC2)cc1 | 0 | 0 | 0 | 0 | 0 | -30
Cc1ccc(C(C)CCN2CCC(n3nccc3NC(=O)c3ccccc3)CC2)o1 (centres undefined) | 0 | 0 | 0 | 0 | 0 | 0
O=C1N2CCSC2=NC1(Nc1ccccn1)C(F)(F)F (centres undefined) | 0 | 0 | 0 | 0 | 0 | 0
CCC(=O)N1CCN(c2ccc(NC(=O)c3cc4ccccc4o3)cc2Cl)CC1 | 0 | ? | 0 | -88 | 0 | 0
COCC(C)N1CCC(n2nccc2NC(=O)c2ccccc2Cl)CC1 (centres undefined) | 0 | 0 | 0 | 0 | - | 0
O=C(COC(=O)Cc1ccc(Br)cc1)NCc1ccccc1 | 0 | - | - | 0 | - | 0
SMILES | KCNH2 WT inh | Rango complex inh | Rango dissoc inh | KCNH2 3.1 inh | Mm-Cpn inhibitor | CCT chaperon mod
Cc1c(-c2ccccc2)sc2nc[nH]c(=S)c12 | -116 | 0 | 0 | -82 | 0 | 0
OCc1c(OCc2cccc(F)c2)ccc2ccccc12 | 0 | 0 | 0 | -81 | 0 | 0
C[C@H](CO)N1C[C@H](C)[C@@H](CN(C)Cc2ccccc2)Oc2c(NC(=O)Cc3ccccc3)cccc2C1=O | 0 | 0 | 0 | 0 | 0 | 0
CC(C)(C)c1ccc(NC(=O)c2ccccc2)c([N+](=O)[O-])c1 | 0 | 0 | 0 | - | 0 | -41
CN(C)CCCNC(=O)/C(=C\c1ccc(-c2ccc(Br)cc2)o1)NC(=O)c1ccccc1 | 0 | 0 | 0 | -117 | 0 | 0
CC1(C)C[C@@H](O)CC2(C1)C[C@]1(C)CC(O)[C@H]2C(C)(C)C1 (some centres undefined) | 0 | 0 | 0 | 0 | - | 0
CC[C@@H](C)[C@H](NC(=O)Cc1c(C)c2c(cc(C)c3c(C)c(C)oc32)oc1=O)C(=O)O | 0 | 0 | 0 | 0 | 0 | 0
O=C(Nc1ccc(N2CCN(C(=O)c3ccco3)CC2)c(Cl)c1)c1cc2ccccc2o1 | 0 | 0 | 0 | -113 | 0 | 0
CCOC(=O)[C@]12CCC=C1N(Cc1ccco1)C(=O)[C@H](CC(=O)NCCCN1CCCC1=O)C2 | - | - | - | - | - | 0
CC(=O)N1CCN(C(=O)c2ccc(S(=O)(=O)Nc3ccccc3F)cc2)CC1 | 0 | 0 | 0 | 0 | 0 | 0
Cc1ccc(-n2cccn2)c(CN2CCC(CO)(CCc3ccccc3)CC2)c1 | 0 | 0 | 0 | -96 | 0 | 0
CCOc1ccc(NC(=S)N2CCN(S(=O)(=O)c3ccc(C)cc3)CC2)cc1 | 0 | 0 | 0 | - | 0 | 0
CCOc1cccc2sc(N(CCCN(C)C)C(=O)c3ccc(S(=O)(=O)N(C)c4ccccc4)cc3)nc12 | -106.4 | 0 | 0 | -85.2 | 0 | 0
CC1CCN(C(=O)CN2C(=O)NC3(CCCCCC3)C2=O)CC1 | 0 | 0 | 0 | 0 | 0 | 0
COC(=O)c1ccc2c(c1)C(C)(C)C(/C=C/c1ccccc1O)=[N+]2C | 0 | 0 | 0 | 0 | 0 | 0
C(=C\c1ccco1)/C1=NN(c2ccccc2)C(c2ccco2)C1 (centres undefined) | 0 | ? | ? | 0 | 0 | 0
CCOC(=O)[C@H]1[C@H]2COc3ccc(Cl)cc3[C@@H]2N2C(=O)c3cc(F)c(F)cc3NC(=O)[C@@]12C | 0 | 0 | 0 | -194 | 0 | 0
c1cn2cc(-c3ccc4c(c3)OCO4)nc2s1 | 0 | 0 | 0 | 0 | 0 | -63
Cc1ccccc1C(=O)Nc1ccnn1C1CCN(C(C)Cc2ccccc2F)CC1 (centres undefined) | 0 | 0 | 0 | -76 | 0 | 0
CCOc1ccc(C(=O)Nc2cccc(-c3cc4ccccc4oc3=O)c2)cc1[N+](=O)[O-] | ? | 0 | 0 | -93 | 0 | 0
Cc1nc(N/N=C/c2cccnc2)cc(N2CCOCC2)n1 | 0 | - | - | 0 | - | 0
Oc1ccc(/C=N\Nc2cc(N3CCOCC3)nc(N3CCOCC3)n2)c(O)c1 | 0 | ? | 0 | 0 | 0 | -52.0
COc1ccc([C@H]2CC(=O)C=C(c3ccc(SC)cc3)C2)cc1 | 0 | 0 | 0 | 0 | 0 | 0
Cc1ccc2c(CN3CCN(Cc4ccccc4)CC3)cc(=O)oc2c1 | -86 | 0 | 0 | -108 | 0 | 0
CCOc1ccc2nc(N3CCC(C(=O)N4CCN(C(=O)c5ccco5)CC4)CC3)sc2c1 | 0 | 0 | 0 | -76.6 | 0 | 0
NC(=S)NN=Cc1cc(-c2cccc(N)c2)ccn1 | 0 | - | - | 0 | - | 0
CC(=O)OCC(=O)N1CCN(c2ccc([N+](=O)[O-])cc2)CC1 | 0 | 0 | 0 | 0 | 0 | 0
CCn1nnnc1-c1ccc(OC)c(S(=O)(=O)Nc2ccccc2OC)c1 | -77.6 | - | - | 0 | - | 0
CCOc1cc2nc(-c3ccc(OC)c(OC)c3)nc(NCCCN3CCOCC3)c2cc1OC | -93 | 0 | 0 | 0 | 0 | 0
S=c1[nH]nc(-c2ccccn2)n1/N=C/c1cccs1 | 0 | 0 | 0 | 0 | 0 | -32
